# Assays:
# Assay in all cases: PBM binding z-score (relative to random genomic background probes); higher = stronger binding; sequences stand for … in GC…GCGATTGACAGCGTAGAATGAAGG
# [1] = test system: FXR:RXRa (NR concentration 270 nM, RXRa partner concentration 90 nM)
# Summary of the method: (§1)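 Regression normalization was applied to scanned fluorescence from custom Agilent 4×180K protein-binding microarrays. Before scanning, arrays were incubated 1 h with ligand-free nuclear receptor dimers, and binding was detected with antibodies against each partner (one per run). Binding z-scores use the random background probes as reference.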
# [2] = test system: LXRa:RXRa (NR concentration 270 nM, RXRa partner concentration 90 nM)
# Summary of the method: as §1
# [3] = test system: LXRa homodimer (NR concentration 270 nM)
# Summary of the method: as §1
# [4] = test system: LXRb:RXRa (NR concentration 270 nM, RXRa partner concentration 90 nM)
# Summary of the method: as §1
# [5] = test system: LXRb homodimer (NR concentration 270 nM)
# Summary of the method: as §1
# [6] = test system: PPARa:RXRa (NR concentration 270 nM, RXRa partner concentration 90 nM)
# Summary of the method: as §1
# [7] = test system: PPARg:RXRa (NR concentration 180 nM, RXRa partner concentration 90 nM)
# Summary of the method: as §1
# [8] = test system: PPARg:RXRa 270nM:90nM, anti-RXR (NR concentration 270 nM, RXRa partner concentration 90 nM)
# Summary of the method: as §1
# [9] = test system: PPARg:RXRa 30nM:10nM, anti-RXR (NR concentration 30 nM, RXRa partner concentration 10 nM)
# Summary of the method: as §1
# [10] = test system: PPARg:RXRa 90nM:30nM, anti-RXR (NR concentration 90 nM, RXRa partner concentration 30 nM)
# Summary of the method: as §1
# [11] = test system: PPARg:RXRa DBDmut IVT, anti-RXR (DBD mutation: RXRa K156A/R161A, NR concentration 270 nM, RXRa partner concentration 90 nM)
# Summary of the method: as §1
# [12] = test system: PPARg:RXRa IVT, anti-PPARg (NR concentration 270 nM, RXRa partner concentration 90 nM)
# Summary of the method: as §1
# [13] = test system: PPARg DBDmut:RXRa IVT, anti-PPARg (DBD mutation: PPARg1 K132A/R137A, NR concentration 270 nM, RXRa partner concentration 90 nM)
# Summary of the method: as §1
# [14] = test system: PPARg DBDmut IVT, anti-PPARg (DBD mutation: PPARg1 K132A/R137A, NR concentration 270 nM)
# Summary of the method: as §1
# [15] = test system: PPARg homodimer (NR concentration 180 nM)
# Summary of the method: as §1
# [16] = test system: PXR:RXRa (NR concentration 270 nM, RXRa partner concentration 90 nM)
# Summary of the method: as §1
# [17] = test system: PXR homodimer (NR concentration 270 nM)
# Summary of the method: as §1
# [18] = test system: RARa:RXR (NR concentration 270 nM, RXRa partner concentration 90 nM)
# Summary of the method: as §1
# [19] = test system: RARa homodimer (NR concentration 270 nM)
# Summary of the method: as §1
# [20] = test system: RARb:RXRa (NR concentration 270 nM, RXRa partner concentration 90 nM)
# Summary of the method: as §1
Sequence,PBM binding z-score [1],PBM binding z-score [2],PBM binding z-score [3],PBM binding z-score [4],PBM binding z-score [5],PBM binding z-score [6],PBM binding z-score [7],PBM binding z-score [8],PBM binding z-score [9],PBM binding z-score [10],PBM binding z-score [11],PBM binding z-score [12],PBM binding z-score [13],PBM binding z-score [14],PBM binding z-score [15],PBM binding z-score [16],PBM binding z-score [17],PBM binding z-score [18],PBM binding z-score [19],PBM binding z-score [20]
CGACCGAGGGCATGAGTTGATAGCAAATGCCGAT,0.304,0.28,-0.485,0.286,-0.854,0.989,0.738,-0.153,-0.657,-0.438,0.432,0.376,-0.421,-0.612,0.0239,0.48,-0.327,0.539,-0.74,2.11
CTCTAAAGGTCGTGCTCAGGTGAGTATACCAAAC,5.37,4.54,0.529,3.65,0.548,5.2,3.27,4.11,0.925,2.64,1.12,2.17,0.717,0.316,1.58,3.09,-0.0495,4.14,-0.0895,3.93
CCTTACGGGACAAGGTTATAGCACGGGTGGTACG,0.441,0.693,-0.25,0.134,-0.233,1.02,1.08,0.756,0.00492,0.323,-0.648,0.0765,-0.507,-0.996,0.819,0.699,0.148,1.01,0.441,0.996
CAAACTAGGTCACCGGAAGGTCAAATTCCGCATG,6.25,6.28,5.9,5.82,1.95,6.06,9.94,8.01,6.22,7.81,8.5,8.8,3.05,2.87,7.39,6.11,2.46,7.62,3.35,5.12
AGAACGAGGGCACGCTGAGTCGATAGCAGAGTAG,0.534,0.569,-0.415,-0.0914,-1.26,1.98,2.05,1.66,0.0721,0.871,4.27,3.81,0.34,0.0245,-0.314,0.266,-0.486,0.489,-0.608,2.42
CGTCAAAGTTCAAAGTAACGTAACAGAAAGCAGC,6.87,6.57,4.32,4.01,2.75,4.91,4.43,5.36,2.18,4.17,0.465,1.58,1.23,1.35,3.3,4.68,3.73,3.43,1.73,4.9
ATCGACAGGTCGAAGGTGAGTATACCCACCCGAA,0.612,0.709,-0.323,0.59,-0.341,2.27,2.57,2.71,1.04,2.75,-0.979,1.09,0.369,-0.333,0.63,0.914,-0.44,1.5,-0.439,1.64
TCTATTAGTTCAAGGGCAACCGACGAGTCCGTTT,1.82,1.97,1.24,1.45,0.602,2.23,0.394,2.66,3.94,3.37,2.36,1.14,0.61,1.22,1.87,2.28,2.5,1.55,1.41,3.08
CCTACTGGGCCAAAAAGATCATTGATGCCGATAA,-0.2,-0.313,-0.155,-0.481,-0.601,0.11,0.525,0.504,-0.0196,0.372,3.14,2.44,-0.679,-0.158,0.38,-0.395,-0.298,-0.562,0.184,-0.239
CATACAGGGTCAGCTAGGCCAGAGTTGGGACGGC,4.25,2.86,-0.145,2.06,0.341,4.17,3.24,2.97,0.45,1.6,1.33,2.34,0.63,0.195,0.968,1.85,-0.0328,2.78,0.28,4.17
TATATAGGGTCAAAGGCCAGAGTACGAATGTCGA,7.32,6.1,2.48,5.05,2.01,6.35,8.65,7.34,5.8,7.54,3.56,5.37,1.12,1.69,2,4.21,0.472,5.56,0.52,4.49
ATATGTAGGCTATCGGGTCATTCAGTTTGCGCAT,1.71,1.58,0.22,1.95,0.313,3.69,4.12,3.83,1.92,3.21,5.77,5.5,1.43,1.46,1.08,2.87,6.85,2.54,0.357,1.72
ATATGTAGGTTAGCTGGGGTCATTCAGACTAGGC,4.38,5.95,3.02,4.75,0.992,5.13,5.66,5.12,2.67,4.46,6.68,6.23,2.15,1.68,2.64,6.34,4.08,5.73,1.52,2.96
AGCATGAGGTTACCAAAGATCAGGGAAACGCTTG,1.94,6.48,0.0616,3.13,-0.682,2.77,1.41,1.4,0.579,1.07,0.803,0.996,0.0724,-0.827,0.663,1.38,0.241,2.44,-0.672,2.07
CCGACTGGGACAGAAAGGTTACCATACCATCCGG,0.177,0.493,-0.124,0.512,-1.05,1.71,1.4,1.74,0.364,1.34,0.593,1.09,-0.448,-0.875,1.09,1.01,0.0178,1.63,-0.302,1.47
GTTTGTAGATCAAGGTTAAGAAAGACTAAGCTAA,0.943,1.64,0.556,0.954,0.547,1.84,1.93,2.88,1.48,2.65,1.8,1.93,1.34,0.524,1.43,0.822,1.11,1.21,2.12,1.24
CCTGCGAGGTCAATGGTCAGCTAAAGCAGCTCGC,7.26,5.25,0.691,4.29,0.981,5.73,5.75,6.01,2.22,4.25,3.45,3.93,1.18,-0.453,2.42,4.55,0.99,4.6,0.55,5.07
TCGCGGAGGACACGAAAGGTCAGAGCTCGACATC,2.61,3.72,2.77,3.12,-0.812,3.59,1.18,2.51,0.965,1.95,0.791,1.5,0.00207,-0.746,2.36,3.97,0.407,4.24,1.04,4.03
CCGACCGGGGCAAGGTTACCATAACGCACAGCCA,0.591,1.02,-0.0287,0.604,-0.88,1.3,1.3,1.18,-0.0517,0.495,0.434,0.22,-0.24,-0.801,0.684,0.376,-0.0438,1.28,0.236,1.97
AGTCTAAGTTCAGGACGAGGTAACGTAAAGCACG,1.61,1.56,0.288,0.821,-0.194,1.82,0.831,0.749,0.345,0.385,-0.507,0.167,0.154,0.579,1.1,2.21,1.18,1.79,0.351,2.95
ATCTCTAGGTAACACGTTCAGTGAAAGAGAGGAC,0.359,0.232,0.454,0.113,0.898,0.511,0.99,1.06,0.213,0.803,3.45,3.05,1.75,1.04,0.135,0.0713,0.206,0.208,0.489,0.552
CCGACTGGGGCAAGGTTAACATAACGCACAGCCA,0.315,0.681,-0.0664,0.737,-0.786,2.59,4.38,4.92,2.68,4.38,3.28,3.69,0.246,-0.475,0.856,0.52,-0.244,0.896,0.086,1.74
TCTTGTAGATCAACAGGAGGTTAAAAAAGATCGA,0.243,2,0.321,1.34,-0.17,1.54,0.116,1.59,2.66,2.31,1.2,0.996,0.773,1.21,-0.0647,0.969,-0.197,0.92,0.296,0.47
GCGACTGGGGCAAAACAGGTTACCATAAGGTTGG,0.267,0.15,-0.287,0.476,-0.432,1.12,1.22,0.615,-0.338,-0.0458,3.9,3.17,-0.443,-0.478,-0.0203,0.334,-0.325,0.794,-0.332,0.897
TGAATGAGGTTAAAGATCAGTGAACGTGGCGTCG,3.15,2.41,-0.442,1.55,-0.0397,4.69,5.57,6.1,4.77,6.78,2.37,3.44,0.722,0.242,1.24,2.01,0.152,3.08,-0.0565,2.09
TTACCTAGGTGAAGGTCGTTGATCCCTCTGTAGA,2.2,1.82,-0.334,1.6,-0.843,2.32,1.4,2.36,0.624,1.55,2.92,3.84,0.00137,-0.113,0.298,1.16,0.136,1.48,-0.66,1.45
CCTTAAGGGTCACTCCAGGTTATAGCATCGGAGT,6.75,7.97,3.36,5.9,0.565,5.33,4.86,5.1,2.01,4.34,3.17,4.07,0.0681,0.102,2.47,5.59,0.47,4.49,0.956,4.97
AATAGAGGGTCACTAGGCCAGAGTAGGTACGAAT,4.62,3.5,0.324,2.81,-0.0545,4.99,6.44,5.59,2.33,4.4,3.57,5.33,0.782,0.194,1.04,1.95,-0.034,2.89,0.102,3.69

# Reference: the supplement of paper PMC6555819
